Out of some 65,000 compounds screened, about 1,200 (1.8%) were called active. For the sample, actives were picked, then their nearest neighbours and some compounds at random. Values without a mark were called inactive. Cut-off read from the data, not from the text of the source: active = inhibition above about 50%; inactive = the rest.

The target of this experiment is Gag-Pol polyprotein (Human immunodeficiency virus type 1 group M subtype B (isolate HXB2)) (UniProt P04585). Kind of experiment: blockers of HIV-1 RNase H RNA/DNA cleavage – biochemical, fluorescence, primary screen (AID 565). The settings on record: RT-RNase H RNA/DNA duplex cleavage, at 10 µM, active compounds read high.
Broadly, the inhibition is the drop in the measured response relative to a control, in per cent. Take `COc1ccccc1NC(=O)C1=C(C)NC2=C(C(=O)CCC2)C1c1ccc(C)o1` (configuration not stated): the inhibition was -19.4%.

Turning to `Oc1ccc(-c2csc(Nc3cccnc3)n2)cc1`, the inhibition was 34.2%.

For `COC(=O)c1cn(-c2ccccc2)nc1-c1cccnc1`, the inhibition was -35.4%.

As for `CC(C)(C)c1cc(C(=O)NCc2cccnc2)ccn1`, the inhibition was 3.16%.

Turning to `O=C(NCCCN1CCN(Cc2ccccc2)CC1)C1CCN(S(=O)(=O)N2CCCC2)CC1`, the inhibition is -16.5%.

For `O=C(CN1CCOCC1)Nc1c(-c2ccccc2)c2cc(Br)ccc2[nH]c1=O`, the inhibition is 9.93%.

`CCOC(=O)c1nc(N)sc1C(=O)OCC`: the inhibition is -13.4%.

As to `Cc1cccn2c(=O)c3cc(C(=O)NCc4ccccn4)n(C)c3nc12`, the inhibition is -10.5%.

Regarding `Cc1cc(C)nc(NC2=NCC(=O)N2c2ccc(Cl)cc2)n1`, the inhibition is 4.35%.

Take `CCC1(C)Cc2c(sc3nc4n(c(=O)c23)CCCS4)CO1` (configuration not stated): the inhibition was -2.87%.

For `Cc1nnc(SCCCn2c(N3CCCCC3)nc3c2c(=O)[nH]c(=O)n3C)s1`, the inhibition was -3.25%.

For the compound `Cc1cc(C)c2c(n1)nn1c(N3CCN(c4cccc(Cl)c4)CC3)cc(C)nc21`, the inhibition is 29.6%.

Turning to `CC12C(=O)N(n3cnnc3)C(=O)C1C1C=CC2C1` (configuration not stated), the inhibition is 1.01%.

As for `COc1ccc(C2C(C#N)=C(N)Oc3n[nH]c(C)c32)cc1CN1CCN(c2ccc(F)cc2)CC1` (configuration not stated), the inhibition was -5.93%.

Regarding `CCN(CC)P(=O)(/C(Cl)=C\Nc1c(C)n(C)n(-c2ccccc2)c1=O)N(CC)CC`, the inhibition was -5.1%.

On to `CCN(Cc1ccccc1)C(=O)CSc1nc(C)cc2c1C(=O)OC2`, for which the inhibition is -15.7%.

In the case of `Cc1cc(C)n(C(=O)c2ccc(S(=O)(=O)N3CCCC3)cc2)n1`, the inhibition is -7.85%.

Turning to `Cc1cccc(-n2c(C)nc3cc(C(=O)N4CCC5(CC4)OCCO5)ccc32)c1`, the inhibition was 3.01%.

Consider `CC(=O)Oc1cccc(N2C(=O)CC(Nc3ccc(N4CCOCC4)cc3)C2=O)c1` (configuration not stated), for which the inhibition is 2.32%.

Regarding `COCCCNC(=O)COc1cc(C)c(Cl)c(C)c1`, the inhibition was -96.5%.

Consider `COC(=O)C(C)Sc1nc2c(c(=O)n(C)c(=O)n2C)n1Cc1cccc(C)c1` (configuration not stated), for which the inhibition was 8.94%.

For the compound `c1ccc(CCn2nnnc2CN2CCN(C3CCCC3)CC2)cc1`, the inhibition was -0.5%.

`CC1=C(C(N)=O)C(c2ccc3c(c2)OCO3)n2nc(-c3cccc(C)c3)nc2N1` (configuration not stated): the inhibition is 0.45%.

For `CC(Sc1nncs1)C(=O)NCc1ccc2c(c1)OCO2` (configuration not stated), the inhibition is -19.3%.

As for `O=C(Cn1nnc(-c2ccccc2)n1)NCc1ccc2c(c1)OCO2`, the inhibition is -23.7%.

For the compound `Cc1nn2c3ccccc3nc2n(C)c1=O`, the inhibition was -8.5%.

As to `CCN(C(=O)CSc1ncn[nH]1)c1cccc2ccccc12`, the inhibition was -10.7%.

As for `OC1CN=C2Sc3ccccc3N2C1` (configuration not stated), the inhibition was -8.76%.

On to `O=C(Cn1c(=S)nc2ccccn21)N1CCc2ccccc2C1`, for which the inhibition was -12.1%.

Consider `Cc1nc2ccc(C(=O)N3CCSCC3)cc2s1`, for which the inhibition is -8.86%.

Take `CCCc1nc2ccccc2c(=O)n1/N=C/c1ccc(O)c(O)c1`: the inhibition is 88.4% (active).

Regarding `CCC(Sc1nncn1C)C(=O)Nc1nnc(-c2ccc(Cl)cc2)s1` (configuration not stated), the inhibition is -2.44%.

Regarding `CCCc1nnc(NC(=O)CN2C(=O)c3ccccc3S2(=O)=O)s1`, the inhibition was 89.7% (active).

As to `CCOC(=O)c1ccccc1NC(=O)CC1Nc2ccccc2NC1=O` (configuration not stated), the inhibition is 71.6% (active).

In the case of `O=C(NC1CCCCC1)N1CCc2[nH]c3ccccc3c2C1`, the inhibition is -1.26%.

With `C/C(=N\O)C1(C)N(O)C(C)(C)C(c2ccc(Br)cc2)=[N+]1[O-]` (configuration not stated), the inhibition was -4.23%.

In the case of `Clc1ccccc1CSc1nnc(-c2ccco2)c(-c2ccco2)n1`, the inhibition is 55.3% (active).

Consider `CCN(CC)c1ccc2oc(=O)c(C)nc2c1`, for which the inhibition was 68.2% (active).

Regarding `CCC1(C)N(O)C(C)(C)C(c2ccc(OC)cc2)=[N+]1[O-]` (configuration not stated), the inhibition was -6.14%.

As to `O=C1NC(c2ccncc2)Nc2sc3c(c21)CCCC3` (configuration not stated), the inhibition was 12.9%.

Take `CCCCCn1c(SCCC(C)C)nc2c1c(=O)[nH]c(=O)n2C`: the inhibition is 54.8% (active).

`CN(C(=O)CSc1nnnn1-c1ccccc1)C1CCCCC1`: the inhibition was -7.53%.

On to `Fc1ccc(-c2ccc(-c3nn4c(-c5ccco5)nnc4s3)o2)cc1`, for which the inhibition was 65.8% (active).

For `Cc1cc(C)c2c(n1)nn1c(-n3ccnc3)cc(C)nc21`, the inhibition was -11.4%.

Regarding `Cc1cc(Br)ccc1NC(=O)C1CCCO1` (configuration not stated), the inhibition is -14.4%.

As to `O=C(COc1ccc(S(=O)(=O)NCCc2ccccc2)cc1)N1CCCC1`, the inhibition is -8.41%.

As for `Cc1cc(=O)n2nc(N3CCCC(C(=O)NCCC4=CCCCC4)C3)sc2n1` (configuration not stated), the inhibition is -4.48%.

As for `Fc1ccc(-c2nnc3sc(-c4ccc5c(c4)OCO5)nn23)cc1`, the inhibition was 66.3% (active).

In the case of `CCOc1cc(NC(=O)c2ccco2)c(OCC)cc1NC(=O)COc1ccccc1`, the inhibition is 52.4% (active).

`O=C(Nc1nc(-c2ccc3c(c2)OCO3)cs1)c1ccncc1`: the inhibition was -9.11%.

Take `COc1cccc(NC(=O)CN(C)S(=O)(=O)c2ccc(C)cc2)c1`: the inhibition was -3.65%.

As to `CCOC(=O)N1CCN(CC(=O)c2ccc3c(c2)CCN3)CC1`, the inhibition was 75.5% (active).

`COc1ccc(N2C(=O)CN=C2Nc2cccc(C)c2C)cc1OC`: the inhibition was 93.2% (active).

For the compound `CCOC(=O)N1CCN(CC(=O)n2c(C)c(C)c3ccccc32)CC1`, the inhibition was -3.69%.

As to `N#CC(=C1SC=CS1)c1nc(-c2ccccc2)cs1`, the inhibition is 55.1% (active).

Turning to `NC(=O)Cn1c(=O)oc2ccccc21`, the inhibition was 96.3% (active).

As to `Cc1ccc(C(=O)COc2cccc(NC(=O)c3ccco3)c2)cc1`, the inhibition was 9.47%.

On to `CC(Oc1ccc(Cl)cc1)C(=O)Nc1ncccn1` (configuration not stated), for which the inhibition was -1.55%.

With `CC12CCC(C(=O)N(CCC#N)CCC#N)(CC1=O)C2(C)C` (configuration not stated), the inhibition was -5.03%.

For `CCOCCCNC(=O)Cc1cc(=O)[nH]c(=O)[nH]1`, the inhibition is 5.5%.

Turning to `O=S(=O)(c1ccc2ccccc2c1)N1CCN(S(=O)(=O)N2CCOCC2)CC1`, the inhibition was -6.43%.

As for `CCCS(=O)(=O)N1CCCC(C(=O)NCCN2CCCCC2C)C1` (configuration not stated), the inhibition was -24.4%.
